Compound activity from PubChem.
Gli-Sufu block: Gli-Sufu pathway antagonism; Sufu-KO-LIGHT fibroblasts, Gli luciferase reporter luminescence; inhibition, % at 5 µM; 340,000 compounds, 0.74% hits; AID 588413;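 active means inhibition above about 55%, limit read from the data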;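 further: 0% = DMSO-treated cells and 100% = wells with medium but no cells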
TAG inh: reduces triacylglycerol accumulation in H9c2 cells; inhibition, % at 12.5 µM; Nile Red lipid (TAG) fluorescence; cells loaded with 200 µM oleic acid; 230,000 compounds, 0.66% hits; AID 651582;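 active means pattern-corrected inhibition of lipid staining of at least 50% with the nuclear-stain viability signal not falling by more than 50%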;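 further: 0% = DMSO wells and 100% = triacsin C control wells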
aSyn UTR inh: 5' untranslated region of α-synuclein, MLPCN primary screen. alpha-synuclein 5'UTR reporter, inhibitor activity. inhibition, % (tested at 7.5 µM). 300,000 compounds, 0.82% hits; in the data active means inhibition above about 60%;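 further: H4 neuroglioblastoma cells stably carrying SNCA 5'UTR luciferase fusion; 0% = DMSO wells and 100% = positive control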
697 NFkB inh: inhibitors of the PMA/ionomycin-induced NF-kB reporter in 697 B cells; 697 B-cell NF-kB luciferase reporter, 16 h; inhibition, % at 4 µM; 330,000 compounds, 0.33% hits; in the data active means inhibition above about 35%
Shn3 inh set2: inhibitors of Schnurri-3 3'UTR reporter in osteoblasts. Clone20 osteoblast Shn3 3'UTR firefly luciferase, 24 h. inhibition, % at 12.5 µM. 360,000 compounds, 0.52% hits. AID 588674;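 active means mean inhibition of at least 75% with every replicate also reaching 75%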;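 further: 0% = median of neutral control wells and 100% = pilot-screen positive control compound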
Jurkat NFkB inh: lowers PMA/ionomycin-induced NF-kB signal in Jurkat cells | PMA/ionomycin-induced NF-kB luciferase reporter, luminescence | inhibition, % at 4 µM | 330,000 compounds, 0.53% hits; in the data active means inhibition above about 50%
Numbers without * were called inactive; ? = inconclusive; · = no result given. Only some compounds are listed: those with a hit (about 2.3% of all), similar ones and a draw of the others.

SMILES	Gli-Sufu block	TAG inh	aSyn UTR inh	697 NFkB inh	Shn3 inh set2	Jurkat NFkB inh
CCOc1ccc(Cl)cc1-c1cc(C(=O)NCC2CCCCC2)[nH]n1	·	-10	·	·	8	·
O=C1C(Br)=C(c2ccccc2)C(c2ccccc2)=C1c1ccccc1	5	110	·	·	98*	·
COc1cccc(N(C(=O)CCl)C(C(=O)NCCc2ccccc2)c2cccs2)c1 (stereo not drawn)	93*	·	-112	·	37	·
CCc1ccc(C(C)NC(=O)C2CCCC2)cc1 (stereo not drawn)	7	·	6	-19	-14	12
O=C1N/C(=C/c2ccc(N3CCOCC3)o2)C(=O)N1c1ccccc1	-3	·	·	·	92*	·
COc1ccc(OC)c(NC(=O)CCn2cccc2)c1	11	·	3	-1	-11	-5
O=C1CCNc2cc3ccccc3cc21	-6	13	78*	-7	3	13
Cc1cc(C(F)F)n2nc(C(=O)Nc3cc(C)on3)nc2n1	-12	-1	-9	-4	-5	13
CC(NC(=O)Cn1ncc(Cl)c(Cl)c1=O)C12CC3CC(CC(C3)C1)C2 (stereo not drawn)	9	·	88*	·	98*	·
CNc1c2cccc(C)c2nc2c(C(=O)NCCN(C)C)cccc12	21	131	·	·	97*	·
O=C(N/N=C/c1ccc(O)cc1O)c1ccc(CN2C(=O)c3cccc4cccc2c34)cc1	21	7	62*	-78	94*	33
CS(=O)(=O)N(CC(=O)Nc1cccc(F)c1)c1cccc([N+](=O)[O-])c1	9	-6	-10	-22	-7	-9
Cc1cc2oc(=O)cc(Cn3ncc(Cl)c(Cl)c3=O)c2cc1Cl	-4	66	3	-7	97*	28
CC(=NNC(=S)N1CC2CCC(CC2)C1)c1cnccn1	55	33	·	·	84*	·
COc1cccc(/C=N/NC(=O)c2cc3cc([N+](=O)[O-])ccc3s2)c1O	77*	·	107*	·	91*	·
COc1ccc(S(=O)(=O)N(C)CC(=O)NCc2ccco2)cc1Cl	2	-2	1	-11	3	16
CSCCC(NC(N)=O)C(=O)Nc1cccc(S(=O)(=O)N2CCOCC2)c1 (stereo not drawn)	-7	13	-2	-6	6	-6
Cc1oc2c(c(=O)c1C)C(=O)CC(c1ccccc1)C2 (stereo not drawn)	0	13	9	13	5	15
Cc1ccc2nc(-c3ccc(NC(=S)NC4CC(C)(C)NC(C)(C)C4)cc3)sc2c1	-98	53*	121*	-134	-71	-63
O=C(c1nnsc1S(=O)(=O)c1ccc(Cl)cc1)N1CCOCC1	3	42	-34	-8	95*	47
CC(C)CCNc1nc(N)c([N+](=O)[O-])c(N2CCCCCC2)n1	15	·	33	-42	87*	44
CCCN(CCC)CCCNC(=O)c1cc2cc3ccc(OC)cc3nc2o1	-6	6	-16	-4	·	-18
O=C1CN(C(=O)COC(=O)c2oc3ccccc3c2COc2ccccc2)c2ccccc2N1	5	·	22	-11	7	15
O=C(Nc1ccccc1C(=O)N1CCCC1)c1ccc(Cl)cc1Cl	-2	·	22	-18	28	-12
CCOC(=S)SCC(=O)Nc1nc(-c2ccc(Br)cc2)cs1	19	·	70*	1	44	8
SMILES	Gli-Sufu block	TAG inh	aSyn UTR inh	697 NFkB inh	Shn3 inh set2	Jurkat NFkB inh
CCc1ccc(CNCc2ccc(OCC(O)CN(C)Cc3ccccc3)cc2)nc1 (stereo not drawn)	4	11	-30	-1	86*	31
COC(=O)c1ccc(Cl)c(NC(=O)NC23CC4CC(CC(C4)C2)C3)c1	14	70*	33	16	37	-11
O=C(NCc1ccco1)c1cc([N+](=O)[O-])cc([N+](=O)[O-])c1	-3	·	9	9	2	-1
CC[n+]1c(/C=C(\C)SC)sc2ccccc21	4	·	-4	17	-15	3
CCCCC1CCC(c2nc(-c3ccccn3)no2)CC1 (stereo not drawn)	10	13	97*	-111	-1	-71
NC(=O)c1cccc(-c2cnc3c(Nc4cccc(OC(F)(F)C(F)F)c4)nccn23)c1	·	13	·	·	-34	·
O=C(CSc1nnc(-c2ccccc2)n1-c1ccccc1)c1cccs1	-7	·	3	-38	-7	1
O=S(=O)(Nc1ccc(S(=O)(=O)Nc2ncccn2)cc1)c1ccccc1	-18	·	1	10	-3	-8
COc1ccc(N(C(=O)CCl)C(C(=O)NCCc2ccccc2)c2cccs2)cc1Cl (stereo not drawn)	96*	·	16	·	?	·
O=C(Nc1ccc(N2CCOCC2)cc1)c1cnccn1	-24	·	67*	-19	30	8
CCc1ccc(-c2cc(C(=O)Nn3cnnc3)c3ccccc3n2)cc1	-12	·	74*	-200	15	-6
COc1ccccc1-n1cnnc1SCC(=O)c1cc(C)n(Cc2cccs2)c1C	0	·	-17	-38	-21	-8
O=C(Nc1nc(-c2ccc(Cl)cc2Cl)cs1)c1ccc(OCC2CCCO2)cc1 (stereo not drawn)	-4	24	-4	31	28	38
COc1ccc(NC(=O)Cc2ccc(Cl)c(Cl)c2)cn1	-12	5	-22	-5	3	2
CN1CCc2c(sc(NC(=O)c3ccc([N+](=O)[O-])o3)c2C(N)=O)C1	5	87	86*	-5	-10	15
Cc1ccsc1/C=N/Nc1ccc(C(=O)O)cc1	3	·	64*	-130	6	3
COc1ccc(C(=O)NCc2nc(C)c(C)s2)cc1OC1CCN(C(C)C)CC1	15	·	-2	19	5	8
O=C(c1ccc2c(c1)OCO2)C1CCCN(Cc2ccc3nsnc3c2)C1 (stereo not drawn)	8	10	22	14	7	7
Cc1cc[n+](C2=C([O-])c3ccccc3C(=O)/C2=N\S(=O)(=O)c2cccs2)cc1C	-10	·	74*	-7	1	6
COc1ccccc1NC(=S)NN=C(C)c1ccccn1	85*	1	·	·	91*	·
CC(=NNC(=S)N1CC2CCC(CC2)C1)c1ccccn1	·	-1	·	·	86*	·
CC(Oc1cccc(Cl)c1)C(=O)Nc1nc(-c2ccccn2)cs1 (stereo not drawn)	-10	-17	64*	-9	45	19
CN(C)CC1CC/C(=C\c2ccc(O)cc2)C1=O (stereo not drawn)	-9	18	·	·	90*	·
O=C(Oc1ccc(F)cc1C(=O)/C=C/c1cccs1)c1cccc([N+](=O)[O-])c1	-1	5	-87	-40	4	35
CCCCCn1c(=O)[nH]c2cc(C(=O)O)ccc2c1=O	-1	-24	6	-5	13	-7
COc1ccc(/C=C/c2nc3ccccc3n2C)cc1	45	-10	109*	-91	73	-31
